Screens: PubChem, National Center for Advancing Translational Sciences (NCATS)
Most compounds without a hit are left out; they make up all but 19% or so of the library.
HT1080 IDH1KD tx: kills HT-1080 cells with IDH1 knockdown | HT-1080 IDH1 knockdown viability, ATP luminescence, 48 h | Potency, µM (titrated, usually from 46.1 µM), inactives show at the top dose activity, negative = toxicity, usual class: cytotoxic | 360,000 tested, 2% active | AID 686971;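 note: potency is the fitted concentration of half-maximal effect; 0% = DMSO wells and -100% = cell-free medium wells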
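Using the IDH1-knockdown HT-1080 line run in the same batch and compound series as the NT line, viability after 48 h at 37 °C was determined by CellTiter-Glo luminescence and expressed as % activity.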
IL1B secr inh: inhibitors of inflammasome signaling (IL-1 beta secretion); THP-1 LPS/ATP IL-1B secretion, AlphaLISA, 16 h; hits give low values; activity change, % at 57.5 µM; 360,000 tested, 4.7% active; in the data active = activity change below about -50%; inconclusive = mostly about -30% to -49%
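Secreted IL-1B measured by AlphaLISA bead assay after 16 h compound exposure of THP-1 cells; compounds (final up to 57.5 uM) added 1 h before LPS (250 ng/mL) and ATP (1.25 mM) stimulation; lower signal means less secretion.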
DT40 TDP1 CPT: growth inhibition of DT40 Tdp1-/-;hTDP1 cells with camptothecin (screen for TDP1 inhibitors) | chicken DT40 Tdp1-/-;hTDP1 cells + 20 nM CPT, ATP luminescence, 48 h | Potency, µM (top dose mostly 46.2 µM), for the others: at the highest dose activity change, negative = growth inhibition, actives largely listed as inhibitors | 420,000 tested, 12% active; note: potency is the fitted concentration of half-maximal effect; nearly all actives have a fitted effect of over 55% in size
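Chicken DT40 Tdp1-/- cells complemented with human TDP1, 400 cells/well, exposed to compounds plus 20 nM camptothecin for at least 48 h at 37 C; viability read as ATP content by CellTiter-Glo luminescence.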
DT40 TDP1 no CPT: qHTS for Inhibitors of human tyrosyl-DNA phosphodiesterase 1 (TDP1): qHTS in cells in absence of CPT; DT40 Tdp1-/- hTDP1 cells, no CPT, ATP luminescence, 48 h; Potency, µM (highest dose often 46.2 µM), without a hit: at the top dose activity change, negative = growth inhibition, most hits filed as inhibitors; 420,000 tested, 15% active; AID 686978, 2013; note: potency is the fitted concentration of half-maximal effect; nearly all actives have a fitted effect of over 55% in size
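Camptothecin absent (DMSO only). Human TDP1-complemented DT40 knockout cells, 400 cells/well, 37 °C for minimum 48 hr; ATP measured via CellTiter-Glo, 30 min dark incubation, luminescence.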
HT1080NT lethal: kills 2HG-producing HT-1080-NT fibrosarcoma cells | Potency, µM (series often up to 46.1 µM), for the others: at the top dose activity, negative = less viability, most hits filed as cytotoxic | 360,000 tested, 1.6% active | HT-1080-NT fibrosarcoma viability, CellTiter-Glo ATP luminescence, 48 h;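 note: NT is the 2HG producing partner of a matched IDH1 knockdown line; potency is the fitted concentration of half-maximal effect; 0% = DMSO-treated cells and -100% = media-only wells without cells; nearly all actives have a fitted effect of over 55% in size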
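HT-1080-NT; 750 cells/well; 5% FBS RPMI; 48 h compound, 37 degrees C; CellTiter-Glo luminescence; curve fitting and curve-class assignment.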
An asterisk follows results filed as active; ? = inconclusive; . = not tested or not shown; [ ] = another dose, or the depositor's remark. Unless noted, calls come from the whole dose curve; as a rule, active = well fitted curve in the direction sought with a large enough effect; inconclusive = small, poorly fitted or top-dose-only effect, or another doubt; inactive = no such curve, though single readings can be large; an effect the other way counts as inactive or inconclusive. Unless noted, % is set by controls: 0 for no effect and ±100 for the full control effect.

SMILES	HT1080 IDH1KD tx	IL1B secr inh	DT40 TDP1 CPT	DT40 TDP1 no CPT	HT1080NT lethal
COc1ccc(N2CCN(C(CNC(=O)C(=O)NCCc3ccccc3)c3cccnc3)CC2)cc1 (stereo unspecified)	.	.	15µM*	16µM*	.
CC(C)c1cc(CNC(=O)c2cc(COc3cncc(Cl)c3)on2)on1	0%	-9	?	18µM*	-4%
CC(=O)OC1CC[C@@]2(C)C(CC[C@@]3(C)C2CC=C2C4CC(C)(C)CC[C@]4(C(=O)O)CC[C@@]23C)C1(C)C (stereo partly specified)	.	.	-2%	-4%	.
Cc1ccccc1-c1cc2nc(NCCN3CCNC3=O)n(C)c(=O)c2s1	-6%	0	?	?	-20%
COc1cc(/C=C2\SC(=Nc3ccc(Cl)c(C(=O)O)c3)NC2=O)c(Br)c(Br)c1O	1%	32	-1%	3%	0%
COc1ccc(OCCN2CCC(C(=O)NC(c3ccsc3)c3ccccc3C)CC2)cc1 (stereo unspecified)	?	-67*	?	?	?
COc1ccc(/C=N/n2c(-c3ccc(C)cc3)n[nH]c2=S)cc1OC	0%	-51*	?	?	17%
C/C=C(\C)C(=O)NCCN1C2=NC[C@@H](C)N2C[C@H]1Cc1ccc(O)cc1	-8%	6	1%	2%	-1%
Cc1ccc(Cl)cc1N1CCN(C(=O)CSc2cc(=O)n(C)c3ccccc23)CC1	.	.	15µM*	7.3µM*	.
O=C(NCCCN1CCc2ccccc2C1)Nc1ccc(Br)cc1	18µM*	-17	?	?	?
Cc1ccc(O)c(C(=O)c2cc(C#N)c(=O)n(CC3CCCO3)c2)c1 (stereo unspecified)	-1%	-19	15µM*	21µM*	-9%
COc1cccc(CNC(=O)c2ccc(CS(=O)Cc3ccccc3Cl)o2)c1 (stereo unspecified)	-1%	-12	?	?	1%
COc1ccc(C)c2sc(N(CCCN(C)C)C(=O)CS(=O)(=O)c3ccc(F)cc3)nc12	-24%	?	-50%	-19%	18µM*
COc1ccc(-c2[nH]c(-c3cccc(OC)c3)nc2SCC(=O)Nc2ccc3c(c2)OCO3)cc1	.	.	16µM*	?	.
COC(=O)[C@@]12C[C@@H](CC(=O)NCCCN3CCCC3=O)C(=O)N(Cc3ccco3)C1=CCC(C)(C)C2	0%	-8	1%	21%	0%
COC(=O)[C@]12CCCCC=C1N(CCC1=CCCCC1)C(=O)[C@H](CC(=O)N1CCOCC1)C2	3%	3	?	?	5%
COc1ccccc1N1C(=O)CC(Sc2ccccc2N)C1=O (stereo unspecified)	-4%	14	-18%	?	-1%
CCOc1ccc(NS(=O)(=O)c2ccc(C(=O)N(C)CC(=O)Nc3cccc(OC)c3)cc2)cc1	?	13	18µM*	16µM*	-3%[9.24 µM]
CC1=C(C(N)=O)N2C(=O)[C@@H](NC(=O)Cc3ccccc3)C2SC1 (stereo partly specified)	.	.	14%[9.04 µM]	7%[9.04 µM]	.
CCc1ccc(N2CC(C(=O)Nc3nc4ccc(S(C)(=O)=O)cc4s3)CC2=O)cc1 (stereo unspecified)	-15%	35	0%	-15%	-19%
CCOc1ccccc1OCCCC(=O)Nc1ccc(Cl)c(S(=O)(=O)N2CCOCC2)c1	-24%	13	?	?	-12%
Cc1ccc(C)c(C(=O)c2ccccc2NC(=O)c2ccccn2)c1	21µM*	18	16µM*	9.2µM*	?
CCCCC1=CC2=C(c3ccco3)C(=O)C(C)(OC(=O)c3ccc(OC)cc3)C(=O)C2=CN1CCCCO (stereo unspecified)	5%	-21	?	?	-4%
COc1ccc(/C=C/c2ccc3ccccc3[n+]2C)cc1OC	-5%	-6	13µM*	18µM*	-5%
O=C(C1=C[C@H](c2ccc3c(c2)OCO3)C[C@H](OCc2ccc(CO)cc2)O1)N1CCN(Cc2ccc3c(c2)OCO3)CC1	-7%	?	?	?	-6%
SMILES	HT1080 IDH1KD tx	IL1B secr inh	DT40 TDP1 CPT	DT40 TDP1 no CPT	HT1080NT lethal
O=C(Nc1ccccc1)Nc1nc(-c2ccc(F)cc2)cs1	1%	-7	4.1µM*	4.1µM*	8%
COCCNc1ncnc2c1ncn2[C@H]1CN(Cc2ccco2)C[C@@H](CO)O1	6%	19	-17%	?	29%
O=C(Nc1cccc(C(F)(F)F)c1)c1ccc(-c2ccc(F)c(F)c2)c2ccoc12	26%	-15	?	?	?
CCC(Sc1ccc2nnc(-c3ccc(OC)c(OC)c3)n2n1)C(=O)O (stereo unspecified)	5%	6	-2%	-5%	8%
CN(Cc1ccccc1)C(=O)C1CCN(S(=O)(=O)c2cc([N+](=O)[O-])ccc2Cl)CC1	-5%	?	?	23µM*	2%
NC1=NC(=Nc2ccc(S(N)(=O)=O)cc2)c2ccccc21	8%	-27	-18%	-7%	2%
CC1=Nc2cc(C(=O)O)ccc2Sc2ccc(Br)cc21	1%	15	-3%	-18%	-5%
CC(=O)Nc1ccc(S(=O)(=O)NCC2CCC(C(=O)NCc3ccccc3Cl)CC2)cc1 (stereo unspecified)	.	.	-13%	-11%	.
Nc1c(C(=O)c2ccc(Cl)cc2)sc2nsc(SCCN3CCOCC3)c12	19%	11	4.6µM*	9.2µM*	15%
CCN1C(=O)[C@@H]2Cc3c([nH]c4ccccc34)C(c3ccc(OC)cc3)N2C1=S (stereo partly specified)	-22%	-10	?	15µM*	?
Cc1cc(OC(C)C(=O)NCC2CCC(C(=O)O)CC2)c2c(C)cc(=O)oc2c1 (stereo unspecified)	-4%	10	-14%	2%	1%
CCOc1cccc(C(=O)Nc2ccc3c(c2)OCCO3)c1	6%	-14	-9%	?	14%
C[C@@H]1CN([C@@H](C)CO)C(=O)CCCn2cc(nn2)CO[C@H]1CN(C)S(=O)(=O)c1ccc(Cl)cc1	-7%	-13	-9%	-25%	12%
COCCCNC(=O)c1c(NC(=O)Cc2coc3cc(C)ccc23)sc2c1CCCC2	.	.	16µM*	16µM*	.
O=C(C1CCCN(Cc2ccc(Cl)cc2)C1)N1CCCCC1 (stereo unspecified)	-3%	16	-30%	11%	0%
CC1(Cc2cc(Cl)ccc2C(F)(F)F)C(=O)Nc2cc(F)ccc21 (stereo unspecified)	?	-10	26µM*	15µM*	?
C=CCN(CC=C)S(=O)(=O)c1ccc2nc(NC(=O)C(C)C)sc2c1	7.3µM*	28	5.8µM*	2.6µM*	3.7µM*
CCN(CCCN(C)C)c1ccc(/C=C/c2ccnc3ccccc23)cc1	.	.	?	16µM*	.
CC(C)c1ccc(NC(=O)C2CCCN(S(=O)(=O)c3cccc4nsnc34)C2)cc1 (stereo unspecified)	.	.	4.6µM*	10µM*	.
COC(=O)c1ccc(-c2sc3nc(N4CCOCC4)c4c(c3c2N)CCCC4)o1	1%	-9	18µM*	26µM*	-1%
CCN(CC)S(=O)(=O)c1cc(NC(=O)COc2ccc(C#N)cc2OC)ccc1C	-12%	0	21µM*	23µM*	-7%
O=C(Nc1ccc(Cl)c(Cl)c1)c1ccc(Cl)c(Cl)c1	6%	-6	?	5.8µM*	-1%
CC(C)(C)OC(=O)N1CCN(c2ccc([N+](=O)[O-])cc2)CC1	4%	15	0%	3%	2%
